Test results taken from ChEMBL document CHEMBL4513139, “CO-ADD screening of University of Strathclyde (UK) compounds”.
The campaign covered roughly 21,000 compounds. Fewer than 10 showed an effect of 50% or more. A selection follows. Measured potencies and affinities stand elsewhere.

Tested on: Acinetobacter baumannii
Conditions: Concentration 32 ug.mL-1; ASSAY_TEST Inhibition of Bacterial Growth; detection method Absorption (OD600); MEDIA CAMHB; plate type 384well; NBS; CORNING #3640; time 18 hr

Row | Structure (SMILES) | Inhibition [%]
1 | Cn1cc(NC(=O)c2cc(NC(=O)c3ccc(/C=C/c4cccc(F)c4)cc3)cn2C)cc1C(=O)NCCN1CCOCC1.O=C(O)C(F)(F)F | 5.74
